Unmarked numbers belong to inactive results. Results filed as inconclusive are left out. A call without a number means that no potency is given here. Calls of active or inactive are those of the source. Calls follow the shape of the full dose curve.
Experiments:
[1] = molecular target: Acetylcholinesterase (Homo sapiens) (UniProt P22303); test: Acetylcholinesterase (AChE) small molecule antagonists: colormetric cell-based qHTS assay (AID 1347395); also: nearly all actives have a fitted effect of over 30% in size; also: potency is read from the fitted curve at half-maximal effect
How it was run: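 Colorimetric read-out: DTNB detects thiocholine released when cellular AChE in SH-SY5Y cells hydrolyses acetylthiocholine. Cells attached overnight, received compound for 30 min at 37 C, then substrate mix for 90 min at 37 C.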

[2] = molecular target: Acetylcholinesterase (Homo sapiens) (UniProt P22303); test: Acetylcholinesterase (AChE) small molecule antagonists: enzyme-based qHTS assay (AID 1347397); conditions: Potency: AChE enzyme activity inhibition; outcome: AChE enzyme activity inhibition; also: nearly all actives have a fitted effect of over 55% in size; also: potency is read from the fitted curve at half-maximal effect
How it was run: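 Recombinant human AChE, dispensed at 50 mU/mL, was preincubated with Tox21 10K compounds or DMSO vehicle for 30 min at room temperature. DTNB plus acetylthiocholine was then added, and thiocholine was measured colorimetrically after a further 10 min.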

[3] = molecular target: Acetylcholinesterase (Homo sapiens) (UniProt P22303); test: Acetylcholinesterase (AChE) small molecule antagonists: fluorescence cell-based qHTS assay (AID 1347398); conditions: Potency: AChE activity; outcome: AChE activity; also: nearly all actives have a fitted effect of over 50% in size; also: potency is read from the fitted curve at half-maximal effect
How it was run: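 Human SH-SY5Y cells were plated overnight at 37 C, exposed to compound for 30 min at 37 C, 5% CO2, then given acetylthiocholine plus Thiolite Green for 40 min at room temperature; thiocholine fluorescence (Ex/Em 490/520 nm) reports endogenous AChE activity.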

[4] = molecular target: Acetylcholinesterase (Homo sapiens) (UniProt P22303); test: Acetylcholinesterase (AChE) small molecule antagonists: enzyme-based qHTS assay with human liver microsomes (AID 1347399); conditions: Potency: qHTS inhibition; outcome: qHTS inhibition; also: nearly all actives have a fitted effect of over 60% in size
How it was run: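 Recombinant human AChE (50 mU/mL in the enzyme mix) and human liver microsomes (0.25 mg/mL final) were preincubated with compound and NADPH (0.25 mg/mL final) for 30 min at 37 C. Acetylthiocholine/DTNB was then added; thiocholine was read colorimetrically after 10 min at room temperature.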

Acetylcholinesterase (Homo sapiens), sequence (P22303 whole entry, looked up): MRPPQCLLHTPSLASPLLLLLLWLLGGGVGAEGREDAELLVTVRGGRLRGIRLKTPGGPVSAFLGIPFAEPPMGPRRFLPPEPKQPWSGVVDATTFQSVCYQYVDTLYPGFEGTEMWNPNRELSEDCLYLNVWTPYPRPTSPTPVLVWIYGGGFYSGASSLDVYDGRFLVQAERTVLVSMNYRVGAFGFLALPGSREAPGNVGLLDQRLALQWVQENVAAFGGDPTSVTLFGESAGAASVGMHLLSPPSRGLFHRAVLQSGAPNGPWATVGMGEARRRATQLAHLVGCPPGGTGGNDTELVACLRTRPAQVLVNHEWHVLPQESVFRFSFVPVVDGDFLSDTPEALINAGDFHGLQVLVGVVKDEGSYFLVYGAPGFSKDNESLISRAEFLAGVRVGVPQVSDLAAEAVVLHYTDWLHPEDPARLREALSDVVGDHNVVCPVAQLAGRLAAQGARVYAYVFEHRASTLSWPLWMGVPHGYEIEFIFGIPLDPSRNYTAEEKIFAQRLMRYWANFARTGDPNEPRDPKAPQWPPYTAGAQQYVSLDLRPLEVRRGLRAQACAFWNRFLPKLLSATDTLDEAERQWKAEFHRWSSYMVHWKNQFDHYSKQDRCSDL

OC/C(Br)=C(\Br)CO
Potency [1]: inactive | Potency [2]: inactive | Potency [3]: inactive

CC(C)COC(=O)c1ccccc1
Potency [1]: inactive | Potency [2]: inactive | Potency [3]: inactive

CC1(C)[C@H](C(=O)O)N2C(=O)C[C@H]2S1(=O)=O
Potency [1]: inactive | Potency [2]: inactive | Potency [3]: inactive

N[C@@H](Cc1ccc(O)cc1)C(=O)O
activity, negative = inhibition [1]: -0.421% [at 10.5 µM] | activity change, negative = inhibition [2]: -0.135% [at 10.5 µM] | activity change, negative = inhibition [3]: 10.1% [at 10.5 µM]

CCCOc1ccc2nc(NC(=O)OC)[nH]c2c1
Potency [1]: inactive | Potency [2]: inactive | Potency [3]: inactive

CCCCCCCCCO
Potency [1]: inactive | Potency [2]: inactive | Potency [3]: inactive

CCN(CC)CC(=O)Nc1c(C)cccc1C(=O)OC
Potency [1]: inactive | Potency [2]: inactive | Potency [3]: inactive

CCOC(=O)C(F)(F)F
Potency [1]: inactive | Potency [2]: inactive | Potency [3]: inactive

CCOc1ccc2nc(N)sc2c1
Potency [1]: inactive | Potency [2]: inactive | Potency [3]: inactive

CCn1ccc(NS(=O)(=O)c2ccc(N)cc2)nc1=O
Potency [1]: inactive | Potency [2]: inactive | Potency [3]: inactive

CC(C)(C)c1cc(O)c(C(C)(C)C)cc1O
Potency [1]: inactive | Potency [2]: inactive | Potency [3]: inactive

N#Cc1ccccc1C#N
Potency [1]: inactive | Potency [2]: inactive | Potency [3]: inactive

CC(=O)c1ccccc1
Potency [1]: inactive | Potency [2]: inactive | Potency [3]: inactive

O=C(NS(=O)(=O)/C=C/c1ccccc1)c1ccc(F)cc1Cl
Potency [1]: inactive | Potency [2]: inactive | Potency [3]: inactive

OCc1cccnc1
Potency [1]: inactive | Potency [2]: inactive | Potency [3]: inactive

CC/C=C(\C)C=O
Potency [1]: inactive | Potency [2]: inactive | Potency [3]: inactive

C=C(C)C(=O)OCCCCCCCCCC
Potency [1]: inactive | Potency [2]: inactive | Potency [3]: inactive

CC(=O)OC/C=C(/C)CCC=C(C)C
Potency [1]: inactive | Potency [2]: inactive | Potency [3]: inactive

CC1=C(C(=O)O)N2C(=O)[C@@H](NC(=O)[C@H](N)c3ccccc3)[C@H]2SC1
Potency [1]: inactive | Potency [2]: inactive | Potency [3]: inactive

CN1CCC[C@@H]1c1cccnc1
Potency [1]: inactive | Potency [2]: inactive | Potency [3]: inactive

C1=CCCC1
Potency [1]: inactive | Potency [2]: inactive | Potency [3]: inactive

CC(=O)OCC(=O)[C@@]1(O)[C@H](C)C[C@H]2[C@@H]3CCC4=CC(=O)C=C[C@]4(C)[C@@]3(F)[C@@H](O)C[C@@]21C
Potency [1]: inactive | Potency [2]: inactive | Potency [3]: inactive

CCn1nc(C)c2c1C(=O)NCC(c1ccc(O)cc1)=N2
Potency [1]: inactive | Potency [2]: inactive | Potency [3]: inactive

COC(=O)C1=C(C)NC(C)=C(C(=O)OC)C1c1ccccc1[N+](=O)[O-]
Potency [1]: inactive | Potency [2]: inactive | Potency [3]: inactive

COc1ccc(CCN(C)CCCC(C#N)(c2ccc(OC)c(OC)c2)C(C)C)cc1OC (stereo not drawn)
Potency [1]: inactive | Potency [2]: inactive | Potency [3]: inactive

Cc1cccc(O)c1
Potency [1]: inactive | Potency [2]: inactive | Potency [3]: inactive

C1N2CN3CN1CN(C2)C3
Potency [1]: inactive | Potency [2]: inactive | Potency [3]: inactive

CC(C)NC(=O)NC(C)C
Potency [1]: inactive | Potency [2]: inactive | Potency [3]: inactive

CCOC(=O)N1CCC(=C2c3ccc(Cl)cc3CCc3cccnc32)CC1
Potency [1]: inactive | Potency [2]: inactive | Potency [3]: inactive

CCCC(=O)O
Potency [1]: inactive | Potency [2]: inactive | Potency [3]: inactive

CN(C)CCCN1c2ccccc2Sc2ccc(C(F)(F)F)cc21
Potency [1]: inactive | Potency [2]: inactive | Potency [3]: inactive

CC(CCc1ccccc1)NCC(O)c1ccc(O)c(C(N)=O)c1 (stereo not drawn)
Potency [1]: inactive | Potency [2]: inactive | Potency [3]: inactive

C[C@@H](NCCCc1cccc(C(F)(F)F)c1)c1cccc2ccccc12
Potency [1]: inactive | Potency [2]: inactive | Potency [3]: inactive

COc1ccc(CCC(C)=O)cc1
Potency [1]: inactive | Potency [2]: inactive | Potency [3]: inactive

CC(C)(C)NC(=O)[C@@H]1C[C@@H]2CCCC[C@@H]2CN1C[C@@H](O)[C@H](Cc1ccccc1)NC(=O)[C@H](CC(N)=O)NC(=O)c1ccc2ccccc2n1
Potency [1]: inactive | Potency [2]: inactive | Potency [3]: inactive

O=P(c1ccccc1)(c1ccccc1)c1ccccc1
Potency [1]: inactive | Potency [2]: inactive | Potency [3]: inactive

Cc1ccc(/C(=C\CN2CCCC2)c2ccccn2)cc1
Potency [1]: inactive | Potency [2]: inactive | Potency [3]: inactive

CCCCCCCC(=O)[O-].CCCCCCCC(=O)[O-].[Zn+2]
Potency [1]: inactive | Potency [2]: inactive | Potency [3]: inactive

CCOC(=O)NNc1ccc(N(CC)CC(C)O)nn1 (stereo not drawn)
Potency [1]: inactive | Potency [2]: inactive | Potency [3]: inactive

CNS(=O)(=O)c1cc(C(=O)N2CCC(CCN3C4CCC3CC(n3c(C)nc5ccccc53)C4)(c3cccc(F)c3)CC2)c(Cl)cc1F (stereo not drawn)
Potency [1]: 8.94 µM (active) | Potency [2]: inactive | Potency [3]: 7.96 µM (active)

CC(C)(C)c1ccc(C(O)CCCN2CCC(C(O)(c3ccccc3)c3ccccc3)CC2)cc1 (stereo not drawn)
Potency [1]: inactive | Potency [2]: inactive | Potency [3]: inactive

COC(=O)[C@H]1[C@H]2C[C@@H]3c4[nH]c5cc(OC)ccc5c4CCN3C[C@H]2C[C@@H](OC(=O)/C=C/c2ccc(O)c(OC)c2)[C@@H]1OC
Potency [1]: inactive | Potency [2]: inactive | Potency [3]: inactive

FC(F)(F)c1ccccc1Cl
Potency [1]: inactive | Potency [2]: inactive | Potency [3]: inactive

CC1(C)CCC[C@]2(C)[C@H]3CC(=O)O[C@]3(C)CC[C@@H]12
Potency [1]: inactive | Potency [2]: inactive | Potency [3]: inactive

CC1=Nc2ccc3ccccc3c2C1(C)C
Potency [1]: inactive | Potency [2]: inactive | Potency [3]: inactive

CCCCCCOC(=O)C(C)C
Potency [1]: inactive | Potency [2]: inactive | Potency [3]: inactive

CCN(CCO)CCCC(C)Nc1ccnc2cc(Cl)ccc12 (stereo not drawn)
activity, negative = inhibition [1]: -5.02% [at 10.5 µM] | activity change, negative = inhibition [2]: -2.76% [at 10.5 µM] | activity change, negative = inhibition [3]: -7.12% [at 10.5 µM]

CC(C)NCC(O)COc1ccc(CC(N)=O)cc1 (stereo not drawn)
Potency [1]: inactive | Potency [2]: inactive | Potency [3]: inactive

Nc1cccc(N)n1
Potency [1]: inactive | Potency [2]: inactive | Potency [3]: inactive

COc1cc(Cc2cnc(N)nc2N)cc(OC)c1OC
Potency [1]: inactive | Potency [2]: inactive | Potency [3]: inactive

CN(C)C(=O)C1(N2CCCCC2)CCN(CC[C@@]2(c3ccc(Cl)c(Cl)c3)CN(C(=O)c3ccccc3)CCO2)CC1
Potency [1]: 33.2 µM (active) | Potency [2]: 16.7 µM (active) | Potency [3]: 4.69 µM (active)

COc1cc(NCc2ccc3nc(N)nc(N)c3c2C)cc(OC)c1OC
Potency [1]: 8.71 µM (active) | Potency [2]: 30.9 µM (active) | Potency [3]: 3.09 µM (active)

CC1CC(O)CC(C)(C)C1 (stereo not drawn)
Potency [1]: inactive | Potency [2]: inactive | Potency [3]: inactive

CCc1ccccc1CC
Potency [1]: inactive | Potency [2]: inactive | Potency [3]: inactive

C=CC(=O)OCCC#N
Potency [1]: inactive | Potency [2]: inactive | Potency [3]: inactive

O=S(=O)(O)CC(O)CCl (stereo not drawn)
Potency [1]: inactive | Potency [2]: inactive | Potency [3]: inactive

O=S(=O)(c1cccc2cnccc12)N1CCCNCC1
Potency [1]: inactive | Potency [2]: inactive | Potency [3]: inactive

CS(=O)(=O)c1ccc([C@@H](O)[C@@H](CF)NC(=O)C(Cl)Cl)cc1
Potency [1]: inactive | Potency [2]: inactive | Potency [3]: inactive

C=CC(=O)NCOCCCC
Potency [1]: inactive | Potency [2]: inactive | Potency [3]: inactive | Potency [4]: inactive

Reference: PubChem BioAssay (Tox21)
